An excerpt weighted towards active compounds, which were near 2.6% of everything screened.
ATXN2 expr inh: Primary qHTS for Inhibitors of ATXN expression | HEK-293 ATXN2-luciferase reporter, luminescence, 24 h | Potency, µM (doses to about 57 µM), hits mostly inhibitors | hit rate 0.72% among 360,000 | AID 1745845, 2022; further: nearly all actives have a fitted effect of over 55% in size
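qHTS (up to 57 uM final) was run with 24 h compound exposure of reporter cells at 37 °C. Each well was multiplexed: SteadyGlo luminescence measured ATXN2-luciferase expression after a fluorogenic Gly-Phe-AFC viability readout (25 uM final).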
S2 tox: Viability Counterscreen for Primary qHTS for Inhibitors of ATXN expression. Potency, µM (top dose mostly 56.7 µM), actives largely listed as cytotoxic. hit rate 0.49% among 400,000. AID 651635, 2014. S2 cells (HEK-293 line with an ATXN2-luciferase reporter) viability, CellTiter-Fluor protease fluorescence, 24 h; further: nearly all actives have a fitted effect of over 40% in size
Giardia kill: Small Molecules that selectively kill Giardia lamblia: qHTS. hit rate 0.15% among 340,000. activity change, % at 7.66 µM, hits read low. Giardia lamblia trophozoite viability; in the data active means activity change below about -80%; inconclusive means between about -30% and that limit;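 further: parasites exposed to compound for two days anaerobically before the ATP read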
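Luminescence from cellular ATP indicates surviving trophozoites (100 cells/well) following 48 hrs anaerobic compound treatment at 37 deg C; signal develops 15-30 min at room temperature.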
HepG2 tox: qHTS for Inhibitors of TGF-b: Cytotox Counterscreen; Potency, µM (titrated, usually from 46.1 µM), usual class: cytotoxic; hit rate 0.76% among 410,000; HepG2 CAGA-GFP viability, ATP luminescence, 18 h
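CellTiter-Glo luminescence gave cytotoxicity after 18 hours at 37 degrees C. The cells were HepG2 CAGA-GFP in 1% FBS DMEM, stimulated with 500 pg/mL TGF-beta after compound addition. %Activity was normalised to no-cell wells (complete cell-killing) and DMSO (no toxicity), and curves were fitted and classified.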
uPA surface inh: qHTS for Inhibitors of Cell Surface uPA Generation. Potency, µM (series often up to 38.3 µM), hits mostly inhibitors. cell surface uPA generation assay, qHTS. hit rate 0.31% among 330,000; active means well fitted inhibition curve with a large enough effect; inconclusive means small, poorly fitted or top-dose-only effect; inactive means no such curve, though single readings can be large or run the other way; tested in mouse RAW 264.7 cells; further: nearly all actives have a fitted effect of over 55% in size
TGFb SMAD3 inh: qHTS for Inhibitors of TGF-b; HepG2 CAGA-GFP TGF-b/SMAD3 reporter, GFP fluorescence, 18 h; TGF-beta stimulated, 500 pg/mL final; Potency, µM (series often up to 46.1 µM), hits mostly inhibitors; hit rate 1.2% among 410,000; further: nearly all actives have a fitted effect of over 65% in size
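Per well, imaged GFP fluorescence of HEPG2 CAGA-GFP cells gives the signal; cells get compound, then TGF-beta (500 pg/mL final), 18 h at 37 degrees C; %Activity versus -TGF-beta and +DMSO controls.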
Large screens that a line does not name were inactive; ! = repeats disagree. Unless noted, the call rests on the fitted dose curve; in most records, active means well fitted curve in the direction sought with a large enough effect; inconclusive means small, poorly fitted or top-dose-only effect, or another doubt; inactive means no such curve, though single readings can be large; an effect the other way counts as inactive or inconclusive.

COC(=O)CC1Oc2ccc(C)cc2-n2cc(-c3ccc(C)cc3)nc21 (stereo not given)	TGFb SMAD3 inh inconclusive (no result: Giardia kill, uPA surface inh)
[O-][n+]1c2ccccc2c2n1CCN=C2c1ccc(Cl)cc1	S2 tox inconclusive, Giardia kill -84
CCCN1C(=O)c2ccc(C(=O)NCc3ccco3)cc2C1=O	none (no result: uPA surface inh)
CCC1(C2CCN(C(=O)c3ccc(C)cc3C)CC2)NC(=O)N(CCc2scnc2C)C1=O (stereo not given)	none (no result: ATXN2 expr inh, Giardia kill, HepG2 tox, uPA surface inh, TGFb SMAD3 inh)
CCOc1ccc2cc(S(=O)(=O)N3CCCCC3)ccc2c1	HepG2 tox 18µM
CCC1=Nc2cc(C(=O)NCc3ccco3)ccc2Sc2ccccc21	S2 tox inconclusive, uPA surface inh 3.2µM
C[C@@H]1NC(=O)[C@@H](N)CNC(=O)[C@H](C2CCNC(N)=N2)NC(=O)/C(=C/NC(N)=O)NC(=O)[C@H](CNC(=O)C[C@@H](N)CCCN)NC1=O (stereo not given in full)	none (no result: ATXN2 expr inh, Giardia kill, HepG2 tox, uPA surface inh, TGFb SMAD3 inh)
CC(=O)OCc1cnc(C)c2oc(=O)c(C(=O)Nc3cccc(F)c3)cc12	none (no result: Giardia kill, uPA surface inh)
Cc1ccc(S(=O)(=O)n2cccc2/C=C/[N+](=O)[O-])cc1	S2 tox inconclusive, HepG2 tox 13µM, TGFb SMAD3 inh 14µM (no result: ATXN2 expr inh, Giardia kill, uPA surface inh)
CCCC(=O)Nc1cc(OC)c(NC(=S)Nc2ccc(CC)cc2)cc1OC	none
O=C(N/N=C/c1cc(Cl)ccc1O)c1ccc(Br)cc1	ATXN2 expr inh 4.5µM
COc1ccc2nc(N(Cc3cccnc3)C(=O)CCc3ccccc3)sc2c1	TGFb SMAD3 inh inconclusive (no result: ATXN2 expr inh, S2 tox, Giardia kill, uPA surface inh)
CN(C)c1ccc(/C=C2\C=Cc3ccccc32)c(F)c1	none (no result: ATXN2 expr inh, S2 tox, Giardia kill, uPA surface inh)
CCN1C(=O)c2ccc(C(=O)NCc3ccco3)cc2C1=O	S2 tox 0.16µM
Cc1cc([N+](=O)[O-])ccc1NC(=O)/C=C/c1cccs1	S2 tox inconclusive
C[C@]12C(=O)N(c3ccc(Cl)cc3)C(=O)N1[C@@H]1c3ccccc3OC[C@@H]1[C@H]2c1ccccc1	none
NCC(O)COCCC12CC3CC(CC(C3)C1)C2 (stereo not given)	none
COc1ccc(C(=O)Nc2ccc(C)cn2)c(OC)c1	ATXN2 expr inh 3.2µM, Giardia kill inconclusive
CN(CCCC(=O)O)c1ccc(N=Nc2ccc([N+](=O)[O-])cc2)cc1	S2 tox 14µM, Giardia kill inconclusive, uPA surface inh inconclusive (no result: ATXN2 expr inh)
O=[N+]([O-])c1nn(-c2ccc3c(c2)OCCO3)n(O)c1=NC1CCN(Cc2ccccc2)CC1	S2 tox inconclusive, Giardia kill -82, uPA surface inh 4.5µM (no result: ATXN2 expr inh)
COc1ccc(C(=O)O/N=C(\N)c2ccccn2)cc1	ATXN2 expr inh 11µM
O=C(O)c1ccc(N/N=C/c2ccc(OC(=O)c3cccc(Cl)c3)cc2)cc1	ATXN2 expr inh 5µM
COc1cc(Cl)c(C)cc1Nc1c2c(nc3ccccc13)CCC2	ATXN2 expr inh inconclusive, S2 tox 14µM, HepG2 tox 11µM, TGFb SMAD3 inh 16µM (no result: Giardia kill, uPA surface inh)
O=c1ccc2ccccc2c2ccccc12	ATXN2 expr inh 5µM, S2 tox inconclusive, TGFb SMAD3 inh 13µM (no result: Giardia kill, uPA surface inh)
Cc1ccc(C)c(C(=O)N2CCC(C3(c4ccccn4)NC(=O)N(CC4CCCO4)C3=O)CC2)c1 (stereo not given)	none (no result: ATXN2 expr inh, Giardia kill, HepG2 tox, uPA surface inh, TGFb SMAD3 inh)
O=[N+]([O-])c1nn(-c2ccc3c(c2)OCCO3)n(O)c1=NCCC1=CCCCC1	S2 tox inconclusive, Giardia kill -93
Cc1cccc(N2CCN(C(=O)NC3CCCCC3)CC2)c1C	S2 tox inconclusive, TGFb SMAD3 inh inconclusive
COc1ccc(C(=O)Nc2cc(C)on2)c(OC)c1	none
CC1(C)Oc2ccc3ccc(=O)oc3c2C[C@H]1O[C@@H]1O[C@H](CO)[C@@H](O)[C@H](O)[C@H]1O	none
COc1ccc(NC(=O)CCC(=O)Nc2nnc(CC(C)C)s2)cc1Cl	none
Cc1ccc(C2=NCCn3c2c2ccccc2[n+]3[O-])cc1	Giardia kill -90
N#Cc1cc2ccccc2nc1N	HepG2 tox 0.28µM, TGFb SMAD3 inh inconclusive
C=CC[C@@H](CC(=O)N(CCO)Cc1ccccc1)C(=O)N[C@H](COC(=O)[C@@H](CC=C)CC(=O)OC(C)(C)C)c1ccccc1	ATXN2 expr inh inconclusive, TGFb SMAD3 inh inconclusive (no result: S2 tox)
O=C(NNC(=O)c1ccc(Cl)c([N+](=O)[O-])c1)c1ccncc1	none
CN(C)CCCn1c2c3ccccc3ccc2c2oc(=O)c3ccccc3c21	ATXN2 expr inh inconclusive, S2 tox inconclusive, HepG2 tox 10µM!, TGFb SMAD3 inh 8.9µM

Source: PubChem BioAssay (National Center for Advancing Translational Sciences (NCATS))
